Screening results deposited in PubChem BioAssay by National Center for Advancing Translational Sciences (NCATS).
ALDH1A1 inh: blocks purified human ALDH1A1 activity; P00352; Purified ALDH1A1, NADH fluorescence, propionaldehyde substrate; Potency, µM (top dose mostly 75.3 µM), usual class: inhibitors; hit rate 7.3% among 220,000; active = well fitted inhibition curve with a large enough effect, not every such curve was filed as active; inconclusive = small, poorly fitted or top-dose-only effect, or another doubt; inactive = no such curve, though single readings can be large or run the other way
HTT aggregate: mutant huntingtin aggregation inhibition. PC12 HttQ103-GFP aggregates, Acumen cytometry, 40 h. Potency, µM (top dose mostly 46.1 µM), usual class: inhibitors. hit rate 1.1% among 220,000; also: nearly all actives have a fitted effect of over 60% in size
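Steps: seed 1500 PC12 HTTQ103-GFP cells/well; add tebufenozide, 100 nM final; add compound titration; add ATPLite reagent; quantify GFP aggregates by laser scanning cytometry.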
HPGD block: HPGD (human) dehydrogenase inhibition; Potency, µM, most hits filed as inhibitors; purified HPGD, NADH fluorescence kinetic, PGE2 substrate; hit rate 4.3% among 150,000; active = well fitted inhibition curve with a large enough effect, not every such curve was filed as active; inconclusive = small, poorly fitted or top-dose-only effect, or another doubt; inactive = no such curve, though single readings can be large or run the other way
Target sequence (P15428 whole entry, looked up): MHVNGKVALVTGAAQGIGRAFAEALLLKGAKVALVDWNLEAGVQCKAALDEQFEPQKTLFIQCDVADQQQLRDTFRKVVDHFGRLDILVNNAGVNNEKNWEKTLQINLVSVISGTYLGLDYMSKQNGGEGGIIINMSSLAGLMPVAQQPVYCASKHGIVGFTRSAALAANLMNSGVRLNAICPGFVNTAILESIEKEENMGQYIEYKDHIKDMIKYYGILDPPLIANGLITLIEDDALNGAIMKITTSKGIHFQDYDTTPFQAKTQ
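20 nM HPGD preincubated 15 min at room temperature with compound in 50 mM Tris-HCl pH 8, 0.01% Tween 20. Started with 1 mM NAD+ and 30 uM prostaglandin E2; NADH fluorescence (360/450 nm) read 5 times over 30-s intervals, last minus first.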
CBFb-RUNX1 inh: blocks binding between human CBF-beta and RUNX1. Q01196+Q13951. AlphaScreen CBFb-His/RUNX1-biotin binding, biochemical. Potency, µM (highest dose often 59.8 µM), actives largely listed as inhibitors. 230,000 tested, under 10 active
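CBF-beta (His) and RUNX1 (biotin), 30 nM each; 20 min preassociation; + compound, 15 min; + beads 50 ng each (Ni, streptavidin), 90 min; RT; AlphaScreen read.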
HTT cytoprotect: protects HTT-Q103 PC12 cells, measured by ATP. hit rate 0.14% among 230,000. Potency, µM (top dose mostly 56.4 µM), hits mostly activators. PC12 HTT-Q103 induced, cytoprotection, ATP luminescence, 40 h; also: nearly all actives have a fitted effect of over 45% in size
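Stable PC12 Q103-GFP cells in serum-supplemented, phenol red-free DMEM; induction by tebufenozide at 100 nM final; compound dose series; cell viability quantified luminescently from ATP.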
PNC inhibitor: inhibitors of perinucleolar compartment assembly; PC3M PTB-GFP, PNC prevalence imaging, 16 h; active compounds read low; activity change (PNC), negative = inhibition, % at 10 µM; hit rate 3.1% among 140,000; AID 2417;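 active = readout at or below -70, meaning at least 70% loss of cells showing the perinucleolar compartment, a nuclear body marking cancer cells; inconclusive = readout between -30 and a set limit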
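Read-out is percentage of cells bearing a perinucleolar compartment, from automated 20x imaging of fixed, Hoechst-stained PC3M PTB-GFP cells. Cells were seeded 4 h, then exposed 16 h to compound (23 nl of library stock) in duplicate plates.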
Numbers stand for hits; - = inactive; ? = inconclusive; . = no result shown; ! = not active in a repeat; [ ] = dose if it differs, or a comment. Only some compounds are listed: those with a hit (about 11% of all), similar ones and a draw of the others. Unless noted, calls follow the shape of the dose curve; as a rule, active = well fitted curve in the direction sought with a large enough effect; inconclusive = small, poorly fitted or top-dose-only effect, or another doubt; inactive = no such curve, though single readings can be large; an effect the other way counts as inactive or inconclusive.

SMILES | ALDH1A1 inh | HTT aggregate | HPGD block | CBFb-RUNX1 inh | HTT cytoprotect | PNC inhibitor
CC1(C)C(c2ccccn2)=[N+]([O-])C(C)(C)N1O | - | -[9.22 µM] | - | - | - | ?
CCC(=O)Nc1c2c(nn1-c1ccc(F)cc1)CS(=O)C2 (configuration not stated) | - | - | - | - | - | -
Cc1ccc(S(=O)(=O)N(CC(=O)N2CCC(C(N)=O)CC2)c2cccc(C(F)(F)F)c2)cc1 | 13µM | - | - | - | - | -
COc1cc(C(=O)Nc2ccccc2N2CCN(S(C)(=O)=O)CC2)cc(OC)c1OC | - | - | - | - | - | -
CCOC(=O)c1cc(-c2ccc(OC)cc2)nc2c1c(C)nn2CCC#N | ? | ? | ? | ? | -[10 µM] | ?
O=C(O)c1cccc(N2C(=O)C3C4C=CC(C4=C(c4ccccc4)c4ccccc4)C3C2=O)c1 (configuration not stated) | - | - | . | - | - | .
CCCCC[n+]1ccn(C2=C([O-])c3ccccc3C(=O)/C2=N\S(=O)(=O)c2ccccc2)c1 | 5.01µM | ? | - | - | - | -
Cc1cc(NC(=O)c2ccccc2)ncc1NC(=O)c1ccco1 | 11µM | - | ? | - | -[10 µM] | -
O=C(NCC1COc2ccccc2O1)C1CCCN(S(=O)(=O)c2cnc[nH]2)C1 (configuration not stated) | - | - | - | - | -[10 µM] | -92.8
O=[N+]([O-])c1ccc(-c2nc3ccc([N+](=O)[O-])cc3[nH]2)cc1 | - | 18µM | - | - | - | ?
Oc1ccc(CNc2ccccc2F)c2cccnc12 | 8.91µM | ? | - | - | - | -
CC1(C)C(c2ccccc2)=[N+]([O-])CN1O | 7.94µM | - | - | - | - | -
Cc1cc(-c2nc(C)c(C(=O)NNS(=O)(=O)c3ccccc3)s2)no1 | - | -[9.22 µM] | . | - | -[10 µM] | .
COc1cccc([C@@H]2Oc3ccc(Br)cc3C[C@H]2OC(=O)Nc2ccc(C)c(Br)c2)c1 | - | . | - | - | - | .
Cc1ccc2cc3cc(C(=O)NCCN4CCOCC4)oc3nc2c1 | ? | - | ? | - | -[10 µM] | -100.0
Cn1nc(C(F)(F)F)c(/C=N/OC(=O)c2ccccc2)c1Sc1ccc(Cl)cc1 | - | 14µM | - | - | - | ?
O=C(NC1CCCCC1)C(c1cccnc1)N(C(=O)CCl)c1ccccc1Cl (configuration not stated) | - | ? | - | - | -[10 µM] | -
COc1ccc(CC(=O)Nc2oc(-c3ccccc3)c(-c3ccccc3)c2C#N)cc1OC | - | ? | ? | - | -[10 µM] | -100.0
CCC(=O)N(C1=C(NC)C(=O)c2ccccc2C1=O)C(C)C | - | 28.2µM | . | - | - | .
Cn1cccc1C(=O)N1CCC[C@@]2(CCN(C(=O)Nc3cccc(C#N)c3)C2)C1 | - | . | - | . | - | .
COc1ccc(NC(=O)C=C(C)C)cc1Cl | - | - | 18µM | - | -[0.074 µM] | -
c1ccc(NCCCNc2ccccc2)cc1 | 20µM | - | - | - | - | -
COc1ccc(/C=N\NS(=O)(=O)c2ccc(Br)cc2)cc1COc1ccccc1[N+](=O)[O-] | ? | - | - | - | -[1.9 µM] | -
CCN(CC)c1ccc2c(c1)OC(N)=C(C#N)C2c1cccnc1 (configuration not stated) | - | ? | - | - | -[0.074 µM] | -99
COc1ccc(S(=O)(=O)N(CC(=O)N2CCN(c3ccccc3OC)CC2)c2ccccc2)cc1 | 7.08µM | ? | - | - | - | -
SMILES | ALDH1A1 inh | HTT aggregate | HPGD block | CBFb-RUNX1 inh | HTT cytoprotect | PNC inhibitor
O=C(CCn1c(=O)c2ccccc2n(CC(=O)NCCC2=CCCCC2)c1=O)NCc1ccco1 | 16µM | - | - | - | -[10 µM] | ?
COc1ccc(NC(=O)N2CC3(CCN(C(=O)c4c(C)noc4C)CC3)C2)cc1 | ? | . | - | . | - | .
COC(=O)COc1cccc(-n2cnnn2)c1 | - | - | - | - | - | -
COc1ccc(/C=N/n2cc(-c3ccc(OC)cc3)nc2N)cc1 | ? | - | - | - | -[10 µM] | -129.2
O=C(CSc1ccc2nnc(-c3cccnc3)n2n1)N1CCc2ccccc21 | ? | - | - | - | -[10 µM] | ?
COC(C(=O)C(O)C(C)O)C1Cc2cc3cc(OC4CC(OC5CC(O)C(O)C(C)O5)C(O)C(C)O4)c(C)c(O)c3c(O)c2C(=O)C1OC1CC(OC2CC(OC3CC(C)(O)C(O)C(C)O3)C(O)C(C)O2)C(O)C(C)O1 (configuration not stated) | . | 0.224µM | . | . | - | .
O=C(OC[C@@H]1O[C@@](O)(COC(=O)c2cccnc2)[C@H](OC(=O)c2cccnc2)[C@H]1OC(=O)c1cccnc1)c1cccnc1 | - | - | - | - | ? | .
O=C1C2C3c4ccccc4C(c4ccccc43)C2c2nc3ccccc3n21 (configuration not stated) | - | - | - | - | -[10 µM] | -100
O=c1cc(-c2ccccc2O)oc2c1ccc1ccccc12 | - | . | - | - | 0.45µM! | .
C=C1C(C(=O)Nc2ccccc2)C1C(=O)Nc1ccccc1 (configuration not stated) | . | -[9.22 µM] | . | - | -[10 µM] | .
CC(O)CNCc1ccccc1C(F)(F)F (configuration not stated) | - | -[9.22 µM] | . | - | -[10 µM] | .
CN(C)c1ncc2ncc(=O)n(C3CC3)c2n1 | - | . | . | . | - | .
CC(=O)Nc1ccc(SCCN2CCN(CCc3ccccc3)CCC2=O)cc1 | . | . | . | - | . | .
CC(C)[C@@H](CC(=O)N[C@@H]1CCCC[C@H]1C(=O)N[C@H](CC(=O)N[C@@H](CCC(=O)O)CC(=O)O)Cc1ccccc1)NC(=O)C[C@H](Cc1ccccc1)NC(=O)[C@@H]1CCCC[C@H]1N | - | . | - | - | ? | .
O=C(NNC1=NCCCCC1)c1ccccc1 | - | - | 14µM | - | - | -
Cc1ccc(C)c(NC(=S)/C(=C(\[O-])c2ccc(Cl)s2)[n+]2ccccc2)c1 | ? | - | . | - | -[10 µM] | .
CC(=O)Nc1ccc(C(=O)CSc2nnnn2C2CCCC2)cc1 | 15.8µM | -[9.22 µM] | . | - | -[10 µM] | .
CCCc1nc2c(nnn2Cc2ccccc2Cl)c(=O)[nH]1 | - | ? | . | - | . | .
O=C1COc2ccc(C(=O)COC(=O)Cn3cnc4ccccc43)cc2N1 | 28.2µM | - | - | - | -[10 µM] | ?
O=C(c1ccccc1)c1ccc2n1CC[C@H]2C(=O)O | - | - | - | - | - | .
O=C(NC1CCCCCC1)c1ccc(N2CCCC2=O)cc1 | - | - | ? | - | - | ?
Cc1cc(C)c(-n2c(C)cc(/C=C3/NC(=O)NC3=O)c2C)c(C)c1 | 14µM | - | - | - | - | -
NC(=O)COC(=O)c1ccccc1Nc1ccc(SC(F)F)cc1 | - | - | 11.2µM | - | . | -
COc1cccc(S(=O)(=O)Nc2ccc(C(=O)N3CCN(C(=O)c4ccco4)CC3)cc2)c1 | 17.8µM | - | - | - | -[10 µM] | -
COc1cccc(C(=O)N2CCN(Cc3ccccc3C(F)(F)F)CC2)c1 | ? | - | - | - | -[10 µM] | -
FC(F)Sc1ccc(N=C2NN=C(c3ccc4c(c3)OCCO4)CS2)cc1 | ? | ? | - | ? | - | -
